In the supplement of paper PMC7801607:

The molecules below were run on Plasmodium falciparum NF54 stage IV/V gametocytes (assay: % inhibition of gametocyte viability (PrestoBlue); higher = more inhibition). Conditions: 1 µM; 48 h.
Procedure, shortened: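 In a single run, percent inhibition of gametocyte viability was calculated relative to vehicle and kill controls. The wells held 100 µL of Stage IV/V NF54 gametocytes at 2% gametocytaemia and 5% haematocrit, with compound at 1 or 5 µM. Plates stood at 37 °C in hypoxic conditions for 48 h. After that, 10 µL PrestoBlue was added for 2 h, and 70 µL of supernatant was transferred for fluorescence reading at 612 nm.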

SMILES	% inhibition of gametocyte viability [%]
C[C@@H](c1nc(-c2ccc(C#N)cc2)cs1)[C@](O)(Cn1cncn1)c1ccc(F)cc1F	12.4
O=C(Nc1ccccc1)N(Cc1cc(Br)ccc1O)c1ccc(F)cc1	27.2
O=C(NC1CCCc2c1[nH]c1ccc(Cl)cc21)c1ccccn1 (stereo not given)	< 0
O=C(CSc1nnc(Br)n1-c1ccc(C2CC2)c2ccccc12)Nc1ccc(C(=O)O)cc1Cl	15.4
O=C(NN1C(=O)[C@@H]2C3C=CC([C@H]4C[C@@H]34)[C@@H]2C1=O)c1ccc(C(F)(F)F)cc1	< 0
CO[C@@]1(NC(=O)Cc2cccs2)C(=O)N2C(C(=O)O)=C(COC(N)=O)CS[C@@H]21	11.3
c1ccc(-c2nnc3c4ccccc4c(N4CCNCC4)nn23)cc1	27.8
O=C(O)c1ccccc1Sc1ncnc2sc3c(c12)CCC3	20
CCNC(=O)Nc1cc2c(-c3ccnc(C)c3)ccc(CNC(=O)OC)c2cn1	< 0
COc1c(F)c(F)cc2c(=O)c(C(=O)O)cn(C3CC3)c12	16.8
COC1CC2CCC(C)C(O)(O2)C(=O)C(=O)N2CCCCC2C(=O)OC(C(C)CC2CCC(OCCO)C(OC)C2)CC(=O)C(C)/C=C(\C)C(O)C(OC)C(=O)C(C)CC(C)/C=C/C=C/C=C/1C (stereo not given)	< 0
O=C(Nc1nnc(-c2ccccc2)o1)c1ccc(F)cc1	8.12
O=C(O)C(Cc1c[nH]c2ccccc12)N1C(=O)c2ccccc2C1=O (stereo not given)	< 0
O=C(NCc1ncc(C(F)(F)F)cc1Cl)c1c(Cl)cccc1Cl	< 0
CC(C)(C)NC(=O)[C@@H]1C[C@@H]2CCCC[C@@H]2CN1C[C@@H](O)[C@H](Cc1ccccc1)NC(=O)[C@H](CC(N)=O)NC(=O)c1ccc2ccccc2n1	< 0
